Assay outcomes (PubChem BioAssay)
Mtb RmlCD inh = blocks M. tuberculosis RmlC and RmlD coupled enzymes | P9WH09+P9WH11 | RmlC+RmlD coupled enzyme assay, percent inhibition; primary screen in compound mixtures | inhibition, % at 3.6 µM | actives 0.03% (n = 160,000) | AID 1533; in the data active = inhibition mostly above about 34%, no sharp cut-off
Target sequence (P9WH09 whole entry, looked up): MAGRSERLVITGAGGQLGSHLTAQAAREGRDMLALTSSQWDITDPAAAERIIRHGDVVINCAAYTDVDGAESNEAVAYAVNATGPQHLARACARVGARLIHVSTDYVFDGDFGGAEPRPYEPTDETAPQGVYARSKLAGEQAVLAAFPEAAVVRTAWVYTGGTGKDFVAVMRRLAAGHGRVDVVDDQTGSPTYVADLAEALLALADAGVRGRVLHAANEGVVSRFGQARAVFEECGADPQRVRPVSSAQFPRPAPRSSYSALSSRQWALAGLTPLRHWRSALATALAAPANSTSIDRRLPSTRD
Target sequence (P9WH11 whole entry, looked up): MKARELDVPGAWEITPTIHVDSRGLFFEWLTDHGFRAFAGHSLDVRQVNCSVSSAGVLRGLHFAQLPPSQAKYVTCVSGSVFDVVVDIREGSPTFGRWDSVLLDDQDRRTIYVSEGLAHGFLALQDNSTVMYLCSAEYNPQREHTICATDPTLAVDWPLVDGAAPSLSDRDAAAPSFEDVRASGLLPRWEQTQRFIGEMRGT
Of the large screens only hits and unclear results are named; the others gave an inactive call. The entries come from a sample that favours hits as a whole.

CC(C)(C)C1CCc2c(C(=O)NNC(=O)CCC(=O)O)csc2C1 (centres undefined)	none
CCOC(=O)CNc1c(-c2ccc(F)cc2)nc2cnccn12	Mtb RmlCD inh 51
COc1cccc(/C=C/c2nc3c(cnn3-c3ccccc3)c(=O)[nH]2)c1	Mtb RmlCD inh 35
COc1ccc(C(=O)n2c(SC)nc3cc4c(cc32)OCCO4)cc1	none
COc1ccccc1-c1c(C)oc2c(CN3CCN(CCO)CC3)c(O)ccc2c1=O	Mtb RmlCD inh 56
Cc1nc2c(c(=O)n1CCC1=CCCCC1)c1nc3ccccc3nc1n2/N=C/c1ccccc1	Mtb RmlCD inh 34
COc1cccc(/C=N/n2nnc3c(cnn3-c3ccccc3)c2=O)c1	none
CC(=O)c1ccccc1OC(=O)COc1ccc(Cl)cc1C	none
COc1ccccc1Oc1c(C)oc2c(CN3CCOCC3)c(O)ccc2c1=O	none
CCOCCCn1c(C)nc2c(c1=O)c1nc3ccccc3nc1n2CCC1=CCCCC1	none
CCCn1cnc2c(c1=O)c1nc3ccccc3nc1n2CCC1=CCCCC1	none
O=C(Nc1ccc(O)c2c(=O)cc(-c3cccc(Cl)c3)oc12)c1ccc(F)cc1	none
COc1ccc(-c2c(C)oc3c(CN4CCN(CCO)CC4)c(O)ccc3c2=O)cc1OC	none
O=c1[nH]c(/C=C/c2ccc(Br)cc2)nc2c1cnn2-c1ccccc1	none
CC(=O)Nc1cc2cc(NS(=O)(=O)c3ccc(C)cc3)ccc2oc1=O	none
COc1ccc(-c2nc3cnccn3c2Nc2ccc(C)cc2)cc1	none
Cc1[nH]n(-c2cccc(Cl)c2)c(=O)c1C=NCC(C)C	none
CCOC(=O)/C=C/C(=O)Nc1ccccc1-c1ccccc1NC(=O)/C=C/C(=O)OCC	none
COC(=O)c1ccc(N2C(=O)C3CC=CC(C)C3C2=O)cc1 (centres undefined)	none
